Out of some 2,400 compounds screened, about 580 (24%) were called active. The list is a sample of the results. Values without a mark were called inactive.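 Rule for the calls: active = activity change at or above the mean plus 3 SD of buffer wells without dofetilide, per plate; inactive = the rest.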
These molecules were tested against Potassium voltage-gated channel subfamily KQT member 2 (Rattus norvegicus) (UniProt O88943) (assay: KCNQ2 potentiation in CHO cells – cell-based, FluxOR thallium flux, counter-screen for hERG block protector project, confirmation (AID 1942;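 note: normalized value minus buffer-control mean plus three SD of buffer wells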)). Conditions: FluxOR thallium flux fluorescence, at 10 µM, stronger effect = higher value.
Potassium voltage-gated channel subfamily KQT member 2 (Rattus norvegicus), sequence (O88943 whole entry, looked up): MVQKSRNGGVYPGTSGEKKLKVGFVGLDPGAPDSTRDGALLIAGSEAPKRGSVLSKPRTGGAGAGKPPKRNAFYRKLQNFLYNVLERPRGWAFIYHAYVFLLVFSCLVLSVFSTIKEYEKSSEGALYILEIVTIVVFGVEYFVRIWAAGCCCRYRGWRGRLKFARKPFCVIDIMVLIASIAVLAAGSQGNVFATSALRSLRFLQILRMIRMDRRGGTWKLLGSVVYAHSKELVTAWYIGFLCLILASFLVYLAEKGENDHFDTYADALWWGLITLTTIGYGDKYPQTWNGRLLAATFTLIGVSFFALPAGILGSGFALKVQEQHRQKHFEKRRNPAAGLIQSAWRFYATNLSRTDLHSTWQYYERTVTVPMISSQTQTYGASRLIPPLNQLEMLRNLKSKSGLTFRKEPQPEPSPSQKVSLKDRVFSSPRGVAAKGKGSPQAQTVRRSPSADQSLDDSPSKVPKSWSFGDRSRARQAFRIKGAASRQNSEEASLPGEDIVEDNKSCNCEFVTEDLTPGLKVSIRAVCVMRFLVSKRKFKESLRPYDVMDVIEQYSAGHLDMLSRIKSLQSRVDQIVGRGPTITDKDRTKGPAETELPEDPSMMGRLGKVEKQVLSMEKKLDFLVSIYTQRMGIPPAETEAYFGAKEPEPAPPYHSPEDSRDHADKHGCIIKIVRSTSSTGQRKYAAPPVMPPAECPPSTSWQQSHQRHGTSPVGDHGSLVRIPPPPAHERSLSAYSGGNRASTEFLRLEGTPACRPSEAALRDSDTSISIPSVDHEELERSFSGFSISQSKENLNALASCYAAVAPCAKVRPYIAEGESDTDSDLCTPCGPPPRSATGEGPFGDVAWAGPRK

In order of rising activity change, less the hit threshold:
1. OC(CCN1CCOCC1)c1ccccc1 (stereo not drawn)  -33.4%
2. Cc1ccccc1CC(=O)NC1CCN(Cc2ccccc2)CC1  -25.3%
3. CCCCNC(=S)NNC(=O)c1ccc2c(c1)OCO2  -24.3%
4. Cc1ccc2nc(-c3ccccn3)cc(C(=O)NC3CCN(C)CC3)c2c1  -23.8%
5. O=C(NCc1cccc(Cl)c1)c1ccncc1  -23.6%
6. Cc1cc(S(=O)(=O)NCC(C)C)ccc1OCC(=O)NCc1ccccn1  -21.1%
7. O=C1C2C3C=CC(C4CC34)C2C(=O)N1/N=C/c1ccc(-c2ccc(F)cc2[N+](=O)[O-])o1 (stereo not drawn)  -20.9%
8. COCCNC(=O)C(c1ccncc1)N(C(=O)Cn1nnc2ccccc21)c1ccc(OC)cc1 (stereo not drawn)  -20.7%
9. CC1Cc2cc(S(=O)(=O)NCc3ccccc3)ccc2N1C(=O)C1CCC1 (stereo not drawn)  -20.4%
10. O=S(=O)(Nc1ccc(O)c2ccccc12)c1ccc(F)cc1  -19.8%
11. CN1C(=O)/C(=N/OC(=O)c2ccccc2)c2ccccc21  -19.8%
12. COc1cc(C2c3c(n[nH]c3C)C(=O)N2c2ccc(C)cc2)ccc1O (stereo not drawn)  -19.5%
13. Cc1nc(NC(=S)NC(=O)COc2ccc(Cl)cc2)ccc1Br  -19.1%
14. Fc1cccc(/C=N/Nc2ccc3ccccc3n2)c1  -17.9%
15. Nc1cccc(Oc2cnccn2)c1  -17.9%
16. COCCNC(=O)C1CC(=O)N(c2ccc(OC)cc2)C1c1ccc(OC)cc1 (stereo not drawn)  -16.8%
17. COc1ccc(N(CC(=O)N2CCN(Cc3ccccc3)CC2)S(C)(=O)=O)cc1OC  -16.5%
18. Cc1ccc(-c2nnn(CC(=O)N(CC3CCCO3)C(C(=O)NC3CCCC3)c3ccc(O)cc3)n2)o1 (stereo not drawn)  -15.8%
19. CCOC(=O)C(C)Sc1nc2c(c(-c3cccs3)c1C#N)CCC2 (stereo not drawn)  -15.1%
20. Cc1cc(C(=O)NNC(=O)c2cccs2)nn1C(C)(C)C  -14.9%
21. CC1CC(C)CN(CCCNC(=O)Cc2c(C(=O)O)[nH]c3ccccc23)C1 (stereo not drawn)  -14.9%
22. Cc1ccc(NC(=O)c2ccc3c(c2)OCO3)cc1Cl  -14.7%
23. CCOc1cc(Br)c(C(=O)O)cc1OC  -13.8%
24. O=C(OCC(=O)N1CCOCC1)c1ccc(Cl)cc1[N+](=O)[O-]  -13.6%
25. CCOc1ccc(NC(=O)c2ccc(NC(=O)CSc3nc4ccccc4c(=O)[nH]3)cc2)cc1  -13.5%
26. O=c1ccn(CCCBr)c(=O)[nH]1  -13.2%
27. Cc1ccc(-c2nc(CS(=O)(=O)CC(=O)NCCN3CCOCC3)c(C)o2)cc1  -12.6%
28. C=C(C)Cc1c(C)nc(-c2ccccc2)[nH]c1=O  -12.3%
29. Nc1ccc(Cl)c(NC(=O)c2cccs2)c1  -12.3%
30. Cc1ccc(OCC(=O)NC(=S)Nc2ccc(Br)cn2)cc1C  -11.2%
31. COc1cc2c(cc1OC)C(C)N(C(=S)NC(=O)c1ccccc1)CC2 (stereo not drawn)  -10.9%
32. Nn1c(SCC(=O)Nc2ccccc2F)nnc1C1CCCCC1  -10.5%
33. Cc1cc(C(=O)CCC(=O)NC(C)c2ccc(S(N)(=O)=O)cc2)c(C)s1 (stereo not drawn)  -10%
34. Cc1csc2ncc(C(=O)N3c4ccccc4CC3C)c(=O)n12 (stereo not drawn)  -9.8%
35. CNC(=O)c1[nH]cnc1C(=O)Nc1ccccn1  -9.6%
36. CC(C)OC(=O)N(C)c1ccc(C(O)(C(F)(F)F)C(F)(F)F)cc1  -9.3%
37. Cc1nonc1OCCNc1ccc([N+](=O)[O-])cc1  -8.5%
38. Cc1cccc(NC(=S)NNC(=O)c2csc3c2CCC(C)C3)c1 (stereo not drawn)  -8.1%
39. CC(=O)c1c(C)[nH]c(-c2ccccc2)nc1=S  -7.7%
40. Cc1ccc2c(c1)C1CN(C)CCC1N2C(=S)NC(=O)c1ccc(Br)cc1 (stereo not drawn)  -7%
41. COC(=O)CSc1nc(N2CCCCC2)c2c(c1C#N)CCCC2  -6.4%
42. CC(=O)c1c(N2CCCC2)[nH]c(-c2ccccc2)nc1=S  -6%
43. O=C(O)CCCCn1c(SCc2ccccc2Cl)nc2ccsc2c1=O  -5.9%
44. Cc1ccc(C)c(NC(=O)C2C3CCCC2C3c2ccccc2)c1 (stereo not drawn)  -4.2%
45. CC1Cc2ccccc2N1C(=S)NC(=O)c1ccco1 (stereo not drawn)  -3.3%
46. COc1cc2c(cc1OC)CN(C(=O)c1ccc3nc[nH]c3c1)CC2  -2.1%
47. Cn1c(NNC(=O)C(c2ccccc2)c2ccccc2)cc(=O)n(C)c1=O  -1.8%
48. Cc1ccc(NS(=O)(=O)c2cn(C)c(=O)n(C)c2=O)c(C)c1  -0.5%
49. Cc1ccc(/C=N/Nc2nc(C(C)(C)C)cs2)o1  -0.3%
50. CC(=O)c1c(N)[nH]c(-c2ccccc2)nc1=S  -0.2%

With `CC(=O)c1c(NC(=O)c2ccccc2)[nH]c(-c2ccccc2)nc1=S` the activity change, less the hit threshold was 7% (active).
With `CC(=O)c1c(N2CCN(Cc3ccccc3)CC2)[nH]c(-c2ccccc2)nc1=S` the activity change, less the hit threshold was 22.7% (active).
For `CSc1nc(-c2ccccc2)[nH]c(=S)c1C(C)=O`, the activity change, less the hit threshold was 72.6% (active).
In the case of `Cc1ccc(C(C)NC(=O)c2cccs2)cc1C` (stereo not drawn), the activity change, less the hit threshold is reported as 4% (active).
In the case of `Cc1ccc(C(C)NC(=O)c2ccc3c(c2)OCO3)cc1C` (stereo not drawn), the activity change, less the hit threshold is reported as 27.1% (active).
For `Cc1ccc(C(=O)NC(C)c2ccc(C)c(C)c2)s1` (stereo not drawn), the activity change, less the hit threshold was 24.3% (active).
`Cc1ccc(C)c(NC(=S)NNC(=O)c2csc3c2CCC(C)C3)c1` (stereo not drawn) was tested, and the activity change, less the hit threshold was 14.5% (active).
With `COC(=O)CSc1nc2c(c(-c3ccc(C)o3)c1C#N)CCCC2` the activity change, less the hit threshold was 7.4% (active).
For `Cc1ccc(OCC(=O)NC(=S)Nc2ccc(Br)cn2)cc1`, the activity change, less the hit threshold was 12.4% (active).
With `COCCNC(=O)C(c1ccc(C)o1)N(Cc1ccc(OC)cc1)C(=O)Cn1nnc2ccccc21` (stereo not drawn) the activity change, less the hit threshold was 19.1% (active).
`CC1Cc2ccccc2N1C(=S)NC(=O)C1(C)CC1(Cl)Cl` (stereo not drawn) was tested, and the activity change, less the hit threshold was 38.1% (active).
For `CC1Cc2ccccc2N1C(=S)NC(=O)c1cccc(Br)c1` (stereo not drawn), the activity change, less the hit threshold was 121% (active).
With `CC1Cc2ccccc2N1C(=S)NC(=O)c1ccc(Cl)cc1Cl` (stereo not drawn) the activity change, less the hit threshold was 52.5% (active).

Source: PubChem BioAssay AID1942 (Johns Hopkins Ion Channel Center, 2009)
